Experiment [1] has as its target Thyroid hormone receptor beta (Homo sapiens) (UniProt P10828). The experiment is described as follows: qHTS assay for small molecule antagonists of thyroid hormone receptor beta signaling (AID 588547; active = well fitted inhibition curve with a large enough effect in the signal ratio, with a control signal flat, not every such curve was filed as active; the % refers to the signal ratio;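 also: cells stimulated with 0.4 nM T3 agonist during compound exposure; % is scaled to controls: 0 for no effect and ±100 for the full control effect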). Conditions: TR-UAS-bla HEK293, beta-lactamase ratio, antagonist mode, 18 h. The procedure, abridged:
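TR-UAS-bla GripTite HEK293 cells in 2% charcoal/dextran FBS medium were preincubated 4 h at 37 C, given compound (0.59 nM to 92 uM) plus 0.4 nM T3 (final) for 18 h, then CCF4 for 2 h at RT; Hill fit gave IC50.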

Experiment [2] addresses Voltage-gated inwardly rectifying potassium channel KCNH2 (Homo sapiens) (UniProt Q12809). The experiment is described as follows: qHTS Assay for Small Molecule Inhibitors of the Human hERG Channel Activity (AID 588834).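 Also: top concentration of the series differs between compounds; % is scaled to controls: 0 for no effect and ±100 for the full control effect; lower thallium flux fluorescence means stronger hERG block; nearly all actives have a fitted effect of over 50% in size.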 Conditions: U2OS BacMam hERG, FluxOR thallium flux fluorescence; series mostly up to 46.1 µM. The procedure, abridged:
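Homogeneous FluxOR thallium flux assay using hERG-expressing U2OS cells (BacMam). Compound treatment about 10 minutes preceded stimulation; reduced fluorescence taken as channel block.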

The target in experiment [3] is Glutaminase kidney isoform, mitochondrial (Homo sapiens) (UniProt O94925). As to the kind of experiment: qHTS for Inhibitors of Glutaminase (GLS): LOPAC Validation (AID 624146). Also: potency is read from the fitted curve at half-maximal effect; nearly all actives have a fitted effect of over 60% in size. Conditions: glutaminase enzyme activity inhibition. The essentials:
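Enzyme dispensed in phosphate buffer (45 mM, pH 8.2, 0.02% Tween-20), compounds pinned in, then 1 mM L-glutamine solution and the glutamate oxidase–HRP–Amplex Red mix added; fluorescence read immediately and again after 30 min at room temperature.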

A short description of experiment [4]: qHTS of Trypanosoma Brucei Inhibitors: LOPAC Validation (AID 624147). Also: 0% is about no effect. Conditions: purified enzyme assay, luminescence, 45 min; series mostly up to 57.5 µM. The procedure, abridged: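 Readout: single end-point luminescence (Kinase-Glo Plus, 10 min). Reaction conditions were TbPYK/substrate plus 130 uM ADP, 45 min at RT, pH 7.2 TEA buffer. No-enzyme wells served as controls, and data were normalized before concentration-response fitting.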

Experiment [5] deals with Glucagon-like peptide 1 receptor (Homo sapiens) (UniProt P43220). The experiment is described as follows: qHTS of GLP-1 Receptor Agonists: LOPAC Validation (AID 624148).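 Also: 0% is about no effect; higher luminescence signal means agonism.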 Conditions: GLP-1R agonist cell assay; series mostly up to 46.1 µM. The procedure, abridged:
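HEK293 cells stably co-expressing a cAMP-responsive luciferase reporter and a hypersensitive GLP-1R were plated 12 h at 37 °C and exposed to compounds for 4-6 hr at 37 °C, 5% CO2. Luminescence was read 12 min after adding detection reagent.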

Experiment [6] in a line: qHTS of Nrf2 Activators: LOPAC Validation (AID 624149). Also: 0% is about no effect. Conditions: Nrf2/ARE reporter cell assay; series mostly up to 46.1 µM. The essentials:
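AREc32_Fluc cells, 1000/well, OPTI-MEM + 5% FBS, o/n 37 deg C 5% CO2; compound pin-transfer, 24 hr 37 deg C; Steady-Glo 30 min RT, luminescence read.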

The target in experiment [7] is Luciferin 4-monooxygenase (Photinus pyralis) (UniProt P08659). As to the kind of experiment: Biochemical firefly luciferase enzyme assay for NPC (AID 624030).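 Also: purified P. pyralis luciferase at 10 nM with luciferin and ATP substrate; 0% = DMSO and -100% = full luciferase inhibition by PTC124 control; nearly all actives have a fitted effect of over 70% in size.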 Conditions: purified P. pyralis luciferase, luminescence, 5 min; series mostly up to 58.6 µM. The procedure, abridged: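 Counter-screen for direct inhibition of the luciferase enzyme by approved-drug library compounds, run at 10 nM enzyme in 50 mM Tris acetate (final). Luminescence was read within 5 min of enzyme-buffer addition and normalized to PTC124 versus DMSO (0%).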

Experiment [8] can be described thus: S16 Schwann cell viability assay (CellTiter-Glo assay) (AID 624031).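 Also: native untransfected S16 rat Schwann cells; cellular ATP luminescence as a viability measure; plate controls were DMSO-treated cells for no effect and cell-free wells for full effect; nearly all actives have a fitted effect of over 70% in size.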 Conditions: S16 rat Schwann cells viability, 24 h; series mostly up to 57.5 µM. The procedure, abridged: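 Parental S16 cells, 24 h compound, 37 °C. ATP-luminescence viability; DMSO = 0% activity, empty wells as reference; curves classified by fit quality and efficacy.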
Experiment [9] in a line: S16 Schwann cell PMP22 intronic element firefly luciferase assay (AID 624032).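 Also: plate controls were DMSO for no effect and PTC124 positive control mean for full effect; nearly all actives have a fitted effect of over 30% in size.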 Conditions: S16 rat Schwann cells, PMP22 element FLuc, 24 h; series mostly up to 57.5 µM. The essentials: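 Rat S16 Schwann cells stably carrying a PMP22 intronic element-driven Fluc reporter were seeded overnight, then exposed to compounds for 24 h at 37 °C. Luminescence was normalized to PTC124 (positive control) and DMSO (0% activity).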

Experiment [10] is described as follows: S16 Schwann cell PMP22 intronic element beta-lactamase assay (AID 624044; calls by dose curve;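 also: 0% = DMSO and -100% = potassium clavulanate positive control; nearly all actives have a fitted effect of over 15% in size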). Conditions: S16 rat Schwann cells, PMP22 element beta-lactamase FRET, 24 h; ratio activity, negative = inhibition: at 38.3 µM (top of the series) unless noted. The essentials: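 Beta-lactamase reporter under a PMP22 intronic regulatory element in stable S16 rat Schwann cells; 24 h compound exposure. 460 nm blue signal normalized between DMSO (0%) and potassium clavulanate, with 535 nm FRET tracking viability; curves classed by r2 and response.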

Several values for one entry are separate records, joined by “and”; a condition that tells them apart may be missing. Equal values may be shown once. Unmarked numbers belong to inactive results. Records with an inconclusive call do not appear. Activity calls are given as the source filed them. Unless noted, calls follow the shape of the dose curve; as a rule, active = well fitted curve in the direction sought with a large enough effect; inconclusive = small, poorly fitted or top-dose-only effect, or another doubt; inactive = no such curve, though single readings can be large; an effect the other way counts as inactive or inconclusive.

Luciferin 4-monooxygenase (Photinus pyralis), sequence (P08659 whole entry, looked up): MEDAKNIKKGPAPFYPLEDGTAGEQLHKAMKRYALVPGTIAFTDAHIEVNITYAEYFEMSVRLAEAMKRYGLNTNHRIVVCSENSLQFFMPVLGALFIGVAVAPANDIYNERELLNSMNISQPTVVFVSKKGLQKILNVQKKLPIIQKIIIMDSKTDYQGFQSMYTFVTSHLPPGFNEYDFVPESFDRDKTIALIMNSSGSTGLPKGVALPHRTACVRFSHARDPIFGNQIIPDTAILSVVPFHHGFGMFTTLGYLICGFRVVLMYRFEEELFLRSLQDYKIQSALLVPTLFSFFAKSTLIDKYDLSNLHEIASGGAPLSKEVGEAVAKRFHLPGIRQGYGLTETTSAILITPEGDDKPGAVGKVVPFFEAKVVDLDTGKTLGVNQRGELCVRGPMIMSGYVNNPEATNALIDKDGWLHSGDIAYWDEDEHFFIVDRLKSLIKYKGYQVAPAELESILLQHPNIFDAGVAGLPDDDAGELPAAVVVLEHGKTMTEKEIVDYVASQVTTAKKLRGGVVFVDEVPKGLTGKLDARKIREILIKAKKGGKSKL
Voltage-gated inwardly rectifying potassium channel KCNH2 (Homo sapiens), sequence (Q12809 whole entry, looked up): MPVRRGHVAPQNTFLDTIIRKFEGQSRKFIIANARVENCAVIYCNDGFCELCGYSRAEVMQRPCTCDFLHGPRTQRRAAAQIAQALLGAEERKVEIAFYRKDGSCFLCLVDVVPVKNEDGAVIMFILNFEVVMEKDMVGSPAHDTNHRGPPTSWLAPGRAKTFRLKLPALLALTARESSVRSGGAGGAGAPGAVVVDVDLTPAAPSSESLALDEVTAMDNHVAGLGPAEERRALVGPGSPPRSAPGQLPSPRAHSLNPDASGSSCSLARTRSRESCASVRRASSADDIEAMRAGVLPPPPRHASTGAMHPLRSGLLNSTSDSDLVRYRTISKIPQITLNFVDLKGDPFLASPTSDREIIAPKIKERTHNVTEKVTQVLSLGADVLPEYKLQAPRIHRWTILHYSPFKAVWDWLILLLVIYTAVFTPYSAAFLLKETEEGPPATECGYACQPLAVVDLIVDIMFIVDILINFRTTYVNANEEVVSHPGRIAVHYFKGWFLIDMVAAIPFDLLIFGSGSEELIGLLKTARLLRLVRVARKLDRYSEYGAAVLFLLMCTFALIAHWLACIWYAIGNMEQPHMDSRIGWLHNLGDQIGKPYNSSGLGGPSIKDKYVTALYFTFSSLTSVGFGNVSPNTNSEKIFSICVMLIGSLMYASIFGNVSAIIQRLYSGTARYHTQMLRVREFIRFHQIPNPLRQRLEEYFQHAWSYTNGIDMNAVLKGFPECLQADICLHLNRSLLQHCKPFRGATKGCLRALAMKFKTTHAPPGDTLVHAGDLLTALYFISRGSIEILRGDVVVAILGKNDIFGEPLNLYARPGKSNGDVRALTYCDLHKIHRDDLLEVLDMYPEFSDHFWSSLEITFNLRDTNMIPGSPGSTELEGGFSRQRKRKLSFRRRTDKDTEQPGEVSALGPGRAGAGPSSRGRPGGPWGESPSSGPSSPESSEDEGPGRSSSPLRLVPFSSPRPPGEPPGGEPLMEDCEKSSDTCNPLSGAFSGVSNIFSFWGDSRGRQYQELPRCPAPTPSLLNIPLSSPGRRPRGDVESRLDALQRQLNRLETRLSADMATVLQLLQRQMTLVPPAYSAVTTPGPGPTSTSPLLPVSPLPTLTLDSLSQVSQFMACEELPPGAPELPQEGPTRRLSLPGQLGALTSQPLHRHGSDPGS
Thyroid hormone receptor beta (Homo sapiens), sequence (P10828 whole entry, looked up): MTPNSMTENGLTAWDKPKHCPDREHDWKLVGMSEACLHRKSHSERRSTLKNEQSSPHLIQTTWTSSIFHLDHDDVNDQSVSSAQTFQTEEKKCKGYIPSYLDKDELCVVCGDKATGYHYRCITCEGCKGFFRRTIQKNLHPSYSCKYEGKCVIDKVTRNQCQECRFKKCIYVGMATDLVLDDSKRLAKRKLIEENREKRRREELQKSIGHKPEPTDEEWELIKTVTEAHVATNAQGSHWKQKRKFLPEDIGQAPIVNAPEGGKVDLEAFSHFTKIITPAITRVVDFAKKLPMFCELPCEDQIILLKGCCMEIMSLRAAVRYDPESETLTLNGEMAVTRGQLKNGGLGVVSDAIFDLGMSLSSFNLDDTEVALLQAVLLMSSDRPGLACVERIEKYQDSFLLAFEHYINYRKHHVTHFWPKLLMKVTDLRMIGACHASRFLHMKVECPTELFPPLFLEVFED
Glucagon-like peptide 1 receptor (Homo sapiens), sequence (P43220 whole entry, looked up): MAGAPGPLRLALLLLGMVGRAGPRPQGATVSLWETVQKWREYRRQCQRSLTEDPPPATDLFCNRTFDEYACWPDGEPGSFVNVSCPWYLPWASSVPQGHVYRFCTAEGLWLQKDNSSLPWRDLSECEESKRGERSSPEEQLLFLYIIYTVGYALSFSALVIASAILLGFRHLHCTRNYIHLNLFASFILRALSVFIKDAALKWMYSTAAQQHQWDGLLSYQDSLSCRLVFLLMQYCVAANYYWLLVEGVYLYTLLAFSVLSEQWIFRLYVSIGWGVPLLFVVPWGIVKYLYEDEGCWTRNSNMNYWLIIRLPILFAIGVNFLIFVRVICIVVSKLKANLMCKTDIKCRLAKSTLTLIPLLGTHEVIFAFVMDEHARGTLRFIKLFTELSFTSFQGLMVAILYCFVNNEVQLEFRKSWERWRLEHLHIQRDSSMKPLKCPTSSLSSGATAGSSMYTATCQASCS
Glutaminase kidney isoform, mitochondrial (Homo sapiens), sequence (O94925 whole entry, looked up, canonical isoform): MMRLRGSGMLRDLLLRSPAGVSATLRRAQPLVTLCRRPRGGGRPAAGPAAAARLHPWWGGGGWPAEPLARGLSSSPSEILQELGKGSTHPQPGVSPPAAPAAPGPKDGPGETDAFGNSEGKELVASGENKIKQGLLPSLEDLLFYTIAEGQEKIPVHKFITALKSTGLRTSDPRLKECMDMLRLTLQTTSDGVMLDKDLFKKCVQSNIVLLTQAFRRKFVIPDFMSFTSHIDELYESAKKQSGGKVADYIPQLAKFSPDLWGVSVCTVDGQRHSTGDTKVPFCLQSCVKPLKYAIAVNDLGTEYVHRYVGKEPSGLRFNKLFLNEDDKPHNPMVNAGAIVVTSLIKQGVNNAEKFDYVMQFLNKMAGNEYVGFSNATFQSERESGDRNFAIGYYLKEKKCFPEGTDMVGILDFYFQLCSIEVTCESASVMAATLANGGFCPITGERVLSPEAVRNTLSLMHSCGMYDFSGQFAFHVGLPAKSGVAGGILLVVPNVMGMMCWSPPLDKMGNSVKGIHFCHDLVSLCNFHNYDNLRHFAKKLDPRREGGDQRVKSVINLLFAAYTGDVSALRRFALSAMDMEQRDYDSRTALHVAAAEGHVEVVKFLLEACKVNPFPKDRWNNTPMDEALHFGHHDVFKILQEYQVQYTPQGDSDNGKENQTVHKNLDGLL

Consider `Oc1ccc(/C=C/c2cc(O)cc(O)c2)cc1`, for which, in experiment [1], the activity change % (negative = inhibition) was 0.49% and -24.4%. Further, the Potency result in experiment [2] was “inactive”. The Potency in [3] is 5.01 µM (active). The result in [4], in experiment [5] and in experiment [6] was inactive.

For `Cc1ccc(S(=O)(=O)NCl)cc1`, the activity change % (negative = inhibition) in experiment [1] is 3.3%. The Potency entry in experiment [2], in experiment [7], in experiment [8] and in experiment [9] was “inactive” each time.

Turning to `OCC(O)CO`, the activity change % (negative = inhibition) in experiment [1] is -5.42% and 3.32%. Besides, the Potency entry in [2], in experiment [7] and in experiment [9] was “inactive” in each case. For the same molecule, the ratio activity, negative = inhibition in [10] was 2.96%.

For `Nc1nccs1`, the activity change % (negative = inhibition) in [1] is 8.98%. Further, the Potency result in experiment [7], in experiment [8] and in [9] was “inactive” throughout.

As to `c1ccc2ccccc2c1`, the activity change % (negative = inhibition) in experiment [1] is 2.25% and -17.5%. For the same molecule, the Potency result in experiment [2], in experiment [7], in experiment [8] and in experiment [9] was “inactive” each time.

Consider `NC(N)=O`, for which the activity change % (negative = inhibition) in experiment [1] was -11.3%. Further, the Potency result in experiment [2], in experiment [7], in experiment [8] and in experiment [9] was “inactive” throughout. Besides, the ratio activity, negative = inhibition in experiment [10] is 0.531%.

`O=c1n(CC2CO2)c(=O)n(CC2CO2)c(=O)n1CC1CO1` (stereo not drawn): the activity change % (negative = inhibition) in [1] is -18.3% and -20.3%. The Potency entry in experiment [2], in experiment [7] and in [8] was “inactive” in each case. In [10], the ratio activity, negative = inhibition was -25.3%.

With `CO`, the activity change % (negative = inhibition) in experiment [1] is 0.348%. Further, the Potency entry in experiment [2], in experiment [7], in experiment [8] and in experiment [9] was “inactive” throughout. The ratio activity, negative = inhibition in experiment [10] is 1.83%.

Regarding `CC(C)CCC[C@@H](C)[C@H]1CC[C@H]2[C@@H]3CC=C4C[C@@H](O)CC[C@]4(C)[C@H]3CC[C@]12C`, the activity change % (negative = inhibition) in [1] is -1.74%. Further, the Potency result in experiment [7], in experiment [8] and in experiment [9] was “inactive” each time. In addition, the ratio activity, negative = inhibition in experiment [10] is 7.26%.

`CN(CCO)CC(O)Cn1cnc2c1c(=O)n(C)c(=O)n2C` (stereo not drawn) (tested in a mixture with another compound): in experiment [1], the activity change % (negative = inhibition) is 12.1%. The Potency result in experiment [2], in experiment [7], in experiment [8] and in experiment [9] was “inactive” in each case. The ratio activity, negative = inhibition in experiment [10] was 1.27%.
